High-throughput results deposited in PubChem BioAssay by National Center for Advancing Translational Sciences (NCATS).
Tb PYK inh: qHTS of Trypanosoma Brucei Inhibitors; TbPYK enzyme, Kinase-Glo Plus ATP luminescence, 45 min; Potency, µM (highest dose often 76.8 µM), inactives show at the top dose activity, negative = inhibition, most hits filed as inhibitors; actives 0.12% (n = 410,000); AID 624173, 2012; further: potency means the concentration at half of the fitted maximal effect; on the % scale 0 is the no-effect control and ±100 the full control effect; nearly all actives have a fitted effect of over 50% in size
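Glycolytic pyruvate kinase of T. brucei was incubated with substrate, test compound and 130 uM ADP for 45 minutes at room temperature. Luminescent Kinase-Glo Plus signal was measured after 10 minutes.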
LmPK inh: qHTS Assay for Inhibitors of Leishmania Mexicana Pyruvate Kinase (LmPK); actives 0.37% (n = 290,000); AID 1721, 2009; purified LmPK, Kinase-Glo ATP luminescence, 1 h; Potency, µM (top dose mostly 57.5 µM), without a hit: top-dose activity change, negative = inhibition, actives largely listed as inhibitors; Q27686; further: potency means the concentration at half of the fitted maximal effect; on the % scale 0 is the no-effect control and ±100 the full control effect
Target sequence (Q27686 whole entry, looked up): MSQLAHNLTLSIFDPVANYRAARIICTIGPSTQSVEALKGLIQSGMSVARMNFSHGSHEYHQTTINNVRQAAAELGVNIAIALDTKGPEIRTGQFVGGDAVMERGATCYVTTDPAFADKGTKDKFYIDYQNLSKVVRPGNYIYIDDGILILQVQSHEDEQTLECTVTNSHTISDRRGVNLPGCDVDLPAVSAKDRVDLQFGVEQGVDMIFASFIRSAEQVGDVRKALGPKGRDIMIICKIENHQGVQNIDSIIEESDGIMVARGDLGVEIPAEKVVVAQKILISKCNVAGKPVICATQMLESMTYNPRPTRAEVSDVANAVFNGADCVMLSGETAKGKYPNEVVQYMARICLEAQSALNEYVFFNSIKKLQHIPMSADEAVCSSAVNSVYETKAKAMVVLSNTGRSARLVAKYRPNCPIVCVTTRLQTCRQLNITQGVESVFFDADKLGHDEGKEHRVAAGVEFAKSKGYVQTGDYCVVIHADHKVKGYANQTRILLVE
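Kinase-Glo luminescence read after 1 h RT reaction of 0.1 nM LmPK with 0.5 mM PEP and 0.1 mM ADP. Activity scaled between uninhibited and enzyme-free controls.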
RE007 growth inh: qHTS Assay for Inhibitors of the HIV-1 protein Vpr. S. pombe RE007 Vpr strain, BacTiter-Glo ATP luminescence, 24 h. Potency, µM (series often up to 92.2 µM), without a hit: at the highest dose activity change, negative = less growth, actives largely listed as inhibitors. actives 0.21% (n = 360,000); active means well fitted falling curve with a large enough effect; inconclusive means small, poorly fitted or top-dose-only effect; inactive means no such curve, though single readings can be large or run the other way; further: potency means the concentration at half of the fitted maximal effect; on the % scale 0 is the no-effect control and ±100 the full control effect; nearly all actives have a fitted effect of over 50% in size
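Fission yeast RE007 carrying one integrated HIV-1 vpr copy, seeded at OD 0.01 in PMG+AL medium with 23 nL pinned compound. Grown 24 h at 30 degrees; viability read by BacTiter-Glo luminescence after 5 min.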
Giardia FBPA inh: qHTS Assay for Inhibitors of Fructose-1,6-bisphosphate Aldolase from Giardia Lamblia; A8B2U2; purified Giardia FBPA; Potency, µM (series often up to 59.6 µM), for inactives: at the top dose activity, negative = inhibition, actives largely listed as inhibitors; actives 0.71% (n = 290,000); AID 2451, 2010; further: potency means the concentration at half of the fitted maximal effect; on the % scale 0 is the no-effect control and ±100 the full control effect; nearly all actives have a fitted effect of over 55% in size
Target sequence (A8B2U2 whole entry, looked up): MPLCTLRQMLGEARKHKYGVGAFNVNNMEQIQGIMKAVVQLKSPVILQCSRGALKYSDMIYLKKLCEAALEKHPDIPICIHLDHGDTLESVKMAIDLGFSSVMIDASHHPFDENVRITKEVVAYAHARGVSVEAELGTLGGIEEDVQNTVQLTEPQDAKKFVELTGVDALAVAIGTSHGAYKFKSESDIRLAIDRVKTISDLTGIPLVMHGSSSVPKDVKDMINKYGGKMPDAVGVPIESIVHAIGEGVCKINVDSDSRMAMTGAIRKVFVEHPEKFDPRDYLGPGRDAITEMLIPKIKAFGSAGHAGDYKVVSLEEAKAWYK
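40 nM FBPA preincubated 10 min at RT with compound (up to 57.5 uM final), then substrate plus GAPDH/TPI/NAD/arsenate coupling and diaphorase/resazurin added. Fluorescence read after 20 min at RT, 525/598 nm.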
Shiga toxin inh: A qHTS for Small Molecule Inhibitors of Shiga Toxin | Vero cells, Shiga toxin protein synthesis inhibition reporter | actives 9.2% (n = 290,000) | inhibition, % at 38.7 µM | AID 2315, 2010; in the data active means inhibition mostly above about 28%, no sharp cut-off; inactive means mostly below about 43%; further: 0% is about no effect
Cycloheximide cs: Cycloheximide Counterscreen for Small Molecule Inhibitors of Shiga Toxin. cell reporter, cycloheximide protein synthesis inhibition counterscreen. max response, %. actives 12% (n = 300,000). AID 2314, 2010; in the data active means max response mostly above about 13%, no sharp cut-off; inactive means mostly below about 14%; further: read at 38.3 µM for the half of the compounds with a filed dose; 0% is about no effect
* hit, by the source's call; ? = inconclusive; / = not tested or not shown; ! = a repeat was not active; [ ] = another dose, or the depositor's remark. Many of the other results were omitted from the sample, so hits are more common in it than they were. Unless noted, the call rests on the fitted dose curve; in most records, active means well fitted curve in the direction sought with a large enough effect; inconclusive means small, poorly fitted or top-dose-only effect, or another doubt; inactive means no such curve, though single readings can be large; an effect the other way counts as inactive or inconclusive.

SMILES | Tb PYK inh | LmPK inh | RE007 growth inh | Giardia FBPA inh | Shiga toxin inh | Cycloheximide cs
COc1ccc2c(c1)Cc1sc(NC(C)=O)nc1-2 | ? | -29.5% | -12.9% | ? | 71.7* | 39.8*
O=C(c1ccc2c(c1)OCO2)N1CCCCC1 | / | / | / | 1.1% | -2.0 | 6.8
COc1ccc(C(=O)N2CCC3(CCCN(Cc4ccccc4OC)C3)CC2)cc1 | 11.4% | / | / | -4.8% | / | /
CC(N=C1NS(=O)(=O)c2ccccc21)C(=O)NCCCc1ccccc1 (configuration not stated) | -5.7% | -2.4% | 0.5% | 1.2% | 5.5 | 0.2
O=C(c1cc2ccccc2oc1=O)N(Cc1ccc2c(c1)OCO2)Cc1ccco1 | -8.0% | -1.7% | -14.1% | 2.3% | 109.7* | 8.4
CCOc1ccc(NC(=O)CSc2oc(-c3ccc(F)cc3)nc2S(=O)(=O)c2ccc(C)cc2)cc1 | -10.5% | / | / | / | / | /
CCOC(=O)Cn1cnc2sc(C(=O)OC)c(C)c2c1=O | -2.5% | 0.4% | -6.7% | 2.0% | 25.5* | 11.2
Cc1ccc(NC(=O)C2CCCN(c3nnc(-n4c(C)ccc4C)s3)C2)cc1Cl (configuration not stated) | 0.2% | / | / | / | / | /
O=C(c1ccc2c(c1)OCO2)N1CCc2ccccc2C1 | -1.9% | -8.7% | -10.9% | -5.1% | 55.1* | 70.4*
Cc1ccc2c(c1)N(C(=O)Nc1cccc3c1CCCC3)CCO2 | -0.3% | / | / | / | / | /
C=C(C(C)=O)C(O)c1ccc(C(F)(F)F)cc1 (configuration not stated) | / | / | / | 0.1% | / | /
CCCCCCC(=O)N1CCCC(c2nc(-c3cccc(OC)c3)no2)C1 (configuration not stated) | -0.2% | 4.8% | -6.1% | 5.6% | 14.4 | -1.8
COc1ccccc1C(=O)Nc1ccccc1OCc1cc(=O)n2cc(C)sc2n1 | -1.2% | / | / | / | / | /
Cc1ccc(S(=O)(=O)/N=C2\C=C(Nc3cccc(C(=O)O)c3)C(=O)c3ccccc32)cc1 | -13.8% | -11.1% | -23.7% | 0.251µM* | 34.7 | 6.2
CN1CCN(c2ccc(-c3ccnn3C(=O)Nc3cccc(C(F)(F)F)c3)cc2)CC1 | 8.6% | 0.6% | 7.3% | -0.9% | 28.1 | 43.2*
O=C(c1cc(-c2cccs2)nc2ccccc12)N1CCN(S(=O)(=O)c2cccc(F)c2)CC1 | 4.3% | -2.6% | 15.7% | 5.2% | 30.3* | 32.4*
Cc1ccc(N2Cc3ccccc3C2=S)cc1 | -0.1% | -10.8% | -27.2% | -3.9% | 81.8* | 36.9*
CC(=O)c1sc(NC(=O)c2ccc(Br)o2)nc1C | -14.2% | -12.7% | -14.9% | / | 34.4* | 37.7*
COc1ccc(C2=Nc3ccccc3OC2)cc1 | -18.9% | -2.8% | -21.0% | -21.9% | 98.9* | 46.1*
COc1ccc2c(=O)cc(-c3ccccc3F)oc2c1 | 1.1% | 0.5% | ? | 6.7% | 53.5* | 40.6*
CCCC(C)C(=O)Nc1ccc(Cl)cn1 (configuration not stated) | -1.5% | -0.5% | -7.9% | 3.9% | 47.3* | 8.0*
COc1ccc(Oc2ncc3nc(-c4ccc(F)cc4)c(=O)n(CCC#N)c3n2)cc1 | / | / | / | 8.0% | / | /
O=C(COc1ccccc1Br)Nc1ccc2c(c1)OCCCO2 | 0.0% | 6.2% | -7.3% | 0.3% | 65.6* | 46.7*
c1ccc(-c2ccc(-c3nccc4ccccc34)[nH]2)cc1 | / | 25.1µM* | / | -4.6% | 14.0 | 28.8*
COc1ccc2cc3c(nc2c1)OCC3 | -1.1% | -2.7% | 4.3% | 3.2% | 101.9* | 20.0*
SMILES | Tb PYK inh | LmPK inh | RE007 growth inh | Giardia FBPA inh | Shiga toxin inh | Cycloheximide cs
Cc1ccc(S(=O)(=O)N[C@H]2COC(=O)C/C=C\[C@@H](C)[C@H](NS(=O)(=O)c3ccc(C)cc3)COC(=O)[C@H](C)NC(=O)C/C=C\[C@H]2C)cc1 | / | / | / | 4.0%[12.9 µM] | / | /
CCc1ccc2oc(-c3cc(NC(=O)c4cc(OC)c(OC)c(OC)c4)ccc3O)nc2c1 | -1.8% | / | / | / | / | /
COc1cccc(-c2onc3ccc(C(C)=O)cc23)c1 | 1.2% | 8.1% | -6.6% | -2.8% | 31.3 | 15.4*
CC1(C)CC(=O)c2sc(NC(=O)C(C)(C)C)nc2C1 | -6.7% | 3.3% | 12.1% | -2.7% | 92.1* | 40.2*
O=C1S/C(=C\c2ccc(N3CCOCC3)o2)C(=O)N1c1ccccc1 | 28.2µM* | 2.7% | -7.1% | ? | 153.3* | 30.6*
O=C(c1ccc2c(c1)OCO2)N1CCCc2ccccc21 | 1.0% | 1.4% | 0.9% | -8.1% | 73.7* | 39.7*
Cc1ccc(OCCn2cnc3sc(C(N)=O)c(C)c3c2=O)cc1 | / | -0.7%[11.5 µM] | / | 4.0% | -2.8 | 9.8
O=C(Nc1nncs1)c1ccc2c(c1)OCO2 | -3.3% | 0.9% | -14.9% | -2.1% | 55.0* | 21.8*
Cc1cc(C(=O)NCCc2ccc(Cl)cc2)no1 | -3.6% | 0.8% | 46.4% | 3.2% | 24.2 | 13.3
Cc1cccc(/C(N)=N/OC(=O)c2ccco2)c1 | -14.7% | 15.8µM* | ? | 5.2% | 71.5* | 26.4*
CC(=O)c1c(C)[nH]c(C(=O)Nc2cccnc2)c1C | -5.6% | -1.3% | -13.5% | -0.1% | -24.2 | 1.8
CN(C)CCNC(=O)c1cc2sc3ccccc3c2s1 | 5.2% | 2.2% | 7.1% | 2.4% | 84.6* | 39.7*
Cc1ccc(SCCN2CCN(CC(C)C)CCC2=O)cc1 | 1.9% | -3.7% | -3.4% | 3.5% | 84.5* | 31.2*!
Cc1ccc(C)c(CSc2nnc(-c3cccnc3)o2)c1 | -2.5% | -1.0% | -9.5% | -0.2% | -1.7 | 1.4
CNC(=O)c1ccc(OC2CSC2)cc1 | -1.2% | -4.2% | 3.5% | 11.6% | -2.1 | 13.9
O=C(Nc1ccc(NC(=O)c2cccs2)cc1)c1ccc2c(c1)OCO2 | -1.8% | 3.8% | -8.5% | 1.9% | 14.9 | -1.6
CC(=O)N1/C(=C/c2ccc(N(C)C)cc2)C(=O)c2ccccc21 | -9.2% | -8.9% | 3.6% | -10.4% | 21.8 | 21.6*
CC(=O)Nc1ccc(OC(=O)c2ccccc2N)cc1 | 0.0% | -2.5% | -10.2% | -0.1% | -52.7 | 19.2*
N/C(=N\OC(=O)c1ccc2ccccc2c1)c1ccccc1Cl | 1.7% | -7.2% | -15.2% | / | 176.4* | 50.8*
O=C(Nc1cccc(NC(=O)c2ccc(-c3ccc(Br)cc3)o2)c1)c1ccccc1 | 9.6% | -4.6% | 2.2% | 3.9% | -10.8 | -9.4
CCc1ccc(C(=O)c2cn(CC(=O)Nc3cc(OC)ccc3OC)c3nc(C)ccc3c2=O)cc1 | 4.0% | / | / | / | / | /
Cc1[nH][nH]c(=O)c1C(c1ccc(-c2ccc(C(=O)O)cc2)o1)c1c(C)[nH][nH]c1=O | ? | -17.0% | -27.5% | 5.61µM* | 29.0 | 7.2
CCC(=NCCO)c1c(O)n(C2CCCCC2)c(=O)[nH]c1=O | -6.2% | -0.9% | 13.8% | -10.0% | -11.4 | -4.0
CNc1nc(-c2ccc([N+](=O)[O-])cc2)cs1 | 4.1% | -1.9% | ? | -1.4% | 52.7* | 31.7*
Nc1ccc2nc(COc3ccccc3)[nH]c2c1 | -2.8% | 1.1% | -4.4% | -11.8% | 4.1 | 9.9*
